Test [1] has as its target human RAR-related Orphan Receptor beta (RORb), RORB (gene 6096) (UniProt Q92753). Put plainly: ATG_RORb_TRANS: Attagene TRANS-FACTORIAL HepG2 Assay for human RAR-related Orphan Receptor beta (RORb) (AID 2283010; active = hit-call score of the fitted dose curve at least 0.9, where 1 is the maximum). In a few lines:
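Multiplexed transcription-factor reporter assay: HepG2 cells transiently carrying NR-Gal4/GAL4-UAS constructs, 24 h treatment, mRNA quantified by RT-PCR plus capillary electrophoresis fluorescence; activity scored as induction over DMSO.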

Test [2] has as its target Retinoic acid receptor RXR-alpha (Homo sapiens) (UniProt P19793). Put plainly: ATG_RXRa_TRANS: Attagene TRANS-FACTORIAL HepG2 Assay for human Retinoid X Receptor alpha (RXRa) (AID 2283012; active = hit-call score of the fitted dose curve at least 0.9, where 1 is the maximum). In a few lines: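 Chimeric NR-GAL4 trans-activation in HepG2, 24 h treatment; reporter transcripts quantified by fluorescence on capillary electrophoresis, analysed for upward change from DMSO.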

Test [3] concerns the target human Retinoid X Receptor beta (RXRb), RXRB (gene 6257) (UniProt P28702). Put plainly: ATG_RXRb_TRANS: Attagene TRANS-FACTORIAL HepG2 Assay for human Retinoid X Receptor beta (RXRb) (AID 2283013; active = hit-call score of the fitted dose curve at least 0.9, where 1 is the maximum). In a few lines:
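After a 24 h incubation with test chemical, transfected HepG2 cells carrying NR-Gal4 fusions and GAL4-UAS reporter transcription units yield RNA whose reporter cDNA is FAM-labelled, HpaI-cut and sized by capillary electrophoresis; increases over DMSO are scored.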

Test [4] has as its target human Thyroid Receptor alpha (THRa1), THRA (gene 7067) (UniProt P10827). Put plainly: ATG_THRa1_TRANS: Attagene TRANS-FACTORIAL HepG2 Assay for human Thyroid Receptor alpha (THRa1) (AID 2283014; active = hit-call score of the fitted dose curve at least 0.9, where 1 is the maximum). In a few lines:
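Reporter transcript induction, read by capillary electrophoresis of 6-FAM-labelled RT-PCR products, reflects activity of a transfected THRa1-Gal4 fusion in HepG2 liver cells. Cells were dosed for 24 h; activity was fitted in the positive direction against DMSO.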

Read-out in test [5]: E-selectin (Homo sapiens) (UniProt P16581)
Put plainly: BSK_3C_Eselectin: BioMAP Diversity Plus: 3C Assay for Eselectin Biomarker Activity (AID 2283015).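 Note: cell surface E-selectin protein quantified by ELISA 24 h after dosing.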 As to conditions: primary human endothelial cells (HUVEC); actives raise or lower the signal. In a few lines: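 ELISA read-out of E-selectin on endothelial monolayers after 24 h chemical treatment. Human umbilical vein primary cells served as the system, with DMSO defining baseline activity for bidirectional fitting.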

Read-out in test [6]: Interleukin-1 alpha (IL1a), IL1A (gene 3552)
Put plainly: BSK_BE3C_IL1a: BioMAP Diversity Plus: BE3C Assay for Interleukin-1 alpha (IL1a) Biomarker Activity (AID 2283016). As to conditions: primary human bronchial epithelial cells; actives raise or lower the signal. In a few lines:
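Measured in human lung primary bronchial epithelial cells: IL-1a by ELISA at 24 h after dosing, with bidirectional fitting against DMSO.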

Read-out in test [7]: Monocyte Chemoattractant Protein-1 (MCP1), CCL2 (gene 6347)
Put plainly: BSK_3C_MCP1: BioMAP Diversity Plus: 3C Assay for Monocyte Chemoattractant Protein-1 (MCP1) Biomarker Activity (AID 2283017). As to conditions: primary human endothelial cells (HUVEC); actives raise or lower the signal. In a few lines:
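ELISA read-out of MCP-1 from human umbilical vein endothelial cell cultures harvested 24 h post-dosing. Gain or loss of signal was fitted relative to DMSO.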

Read-out in test [8]: Monocyte Chemoattractant Protein-1 (MCP1), CCL2 (gene 6347)
Put plainly: BSK_4H_MCP1: BioMAP Diversity Plus: 4H Assay for Monocyte Chemoattractant Protein-1 (MCP1) Biomarker Activity (AID 2283018). As to conditions: primary human endothelial cells (HUVEC); actives raise or lower the signal. In a few lines:
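Primary human umbilical vein endothelium is exposed to chemical for 24 h before MCP-1 is assayed by ELISA. Concentration-response fitted bidirectionally relative to DMSO.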

Read-out in test [9]: Human Leukocyte Antigen - DR isotype (HLADR), HLA-DRA (gene 3122)
Put plainly: BSK_3C_HLADR: BioMAP Diversity Plus: 3C Assay for Human Leukocyte Antigen - DR isotype (HLADR) Biomarker Activity (AID 2283019). Conditions: primary human endothelial cells (HUVEC); actives raise or lower the signal. In a few lines: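 ELISA readout of surface HLA-DR on human umbilical vein endothelium, taken 24 h after chemical treatment. Gain- and loss-of-signal were both fitted relative to DMSO.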

Read-out in test [10]: Interleukin-8 (IL8), CXCL8 (gene 3576)
Put plainly: BSK_3C_IL8: BioMAP Diversity Plus: 3C Assay for Interleukin-8 (IL8) Biomarker Activity (AID 2283020). Conditions: primary human endothelial cells (HUVEC); actives raise or lower the signal. In a few lines: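 Using DMSO-treated wells as the baseline, bidirectional curve fitting was applied to ELISA-measured IL-8 from human umbilical vein endothelial cultures sampled 24 h after compound addition.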

Read-out in test [11]: Monokine induced gamma interferon (MIG), CXCL9 (gene 4283)
Put plainly: BSK_3C_MIG: BioMAP Diversity Plus: 3C Assay for Monokine induced gamma interferon (MIG) Biomarker Activity (AID 2283021). Conditions: primary human endothelial cells (HUVEC); actives raise or lower the signal. In a few lines: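 ELISA-measured MIG in dosed HUVEC 3C cultures at 24 h, analysed by bidirectional fitting with DMSO defining baseline activity.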

Test [12] has as its target human Vitamin D Receptor (VDR), VDR (gene 7421) (UniProt P11473). Put plainly: ATG_VDR_TRANS: Attagene TRANS-FACTORIAL HepG2 Assay for human Vitamin D Receptor (VDR) (AID 2283022; active = hit-call score of the fitted dose curve at least 0.9, where 1 is the maximum). In a few lines:
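Steps: transfect HepG2 with GAL4-UAS-driven reporter constructs; dose compounds 24 h; isolate RNA, reverse-transcribe, PCR-amplify with 6-FAM-labelled primer extension and HpaI digestion; quantify fragments by capillary electrophoresis relative to DMSO.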

Test [13] in a line: BSK_3C_SRB: Viability Assessment in the BioMAP Diversity Plus: 3C Assay (AID 2283023).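 Note: fitted both ways against DMSO so a hit may be signal rise or drop.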 As to conditions: primary human endothelial cells (HUVEC). In a few lines: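 Absorbance at 560 nm of sulforhodamine B-stained (0.1%) total protein served as a cytotoxicity readout in human umbilical vein endothelial cells, 24 h after chemical treatment. Signal was fitted bidirectionally relative to DMSO.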

Read-out in test [14]: Matrix Metallopeptidase 1 (MMP1), MMP1 (gene 4312)
Put plainly: BSK_BE3C_MMP1: BioMAP Diversity Plus: BE3C Assay for Matrix Metallopeptidase 1 (MMP1) Biomarker Activity (AID 2283024). As to conditions: primary human bronchial epithelial cells; actives raise or lower the signal. In a few lines: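 In this multiplexed primary-cell system, human bronchial epithelium received chemicals for 24 h before an ELISA for MMP1. Values reflect bidirectional fits normalised to the DMSO baseline.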

Read-out in test [15]: Pselectin, SELP (gene 6403)
Put plainly: BSK_4H_Pselectin: BioMAP Diversity Plus: 4H Assay for Pselectin Biomarker Activity (AID 2283026). As to conditions: primary human endothelial cells (HUVEC); actives raise or lower the signal. In a few lines:
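Bidirectional fits against DMSO gave the endpoint. Cells: primary human umbilical vein endothelium, chemical-treated for 24 h before ELISA detection of P-selectin.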

Test [16] is described as follows: BSK_4H_SRB: Viability Assessment in the BioMAP Diversity Plus: 4H Assay (AID 2283027).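 Note: cells exposed to compound for 24 h before staining.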 As to conditions: primary human endothelial cells (HUVEC). In a few lines:
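Cytotoxicity readout: sulforhodamine B (0.1%) staining of total protein after 10% TCA fixation, measured at 560 nm in human umbilical vein endothelium at 24 h. DMSO set the baseline; fitting was bidirectional.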

Read-out in test [17]: Thrombomodulin, THBD (gene 7056)
Put plainly: BSK_3C_Thrombomodulin: BioMAP Diversity Plus: 3C Assay for Thrombomodulin Biomarker Activity (AID 2283029). Conditions: primary human endothelial cells (HUVEC); actives raise or lower the signal. In a few lines: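 In a multiplexed primary-cell system, human umbilical vein endothelium received chemical and was assayed 24 h later for thrombomodulin by ELISA. Parallel cultures were SRB-stained (0.1% SRB after 10% TCA fixation, read at 560 nm) to flag cytotoxicity.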

Test [18] addresses human RAR-related Orphan Receptor gamma (RORg), RORC (gene 6097) (UniProt P51449). Put plainly: ATG_RORg_TRANS: Attagene TRANS-FACTORIAL HepG2 Assay for human RAR-related Orphan Receptor gamma (RORg) (AID 2283011; active = hit-call score of the fitted dose curve at least 0.9, where 1 is the maximum). In a few lines: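 First, HepG2 liver cells were transfected with GAL4-UAS-driven reporter constructs and the RORg-Gal4 fusion. Next, they were treated with chemical for 24 h. Finally, reporter mRNA was quantified by RT-PCR and capillary electrophoresis, with upward activity fitted against DMSO.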

The nature of test [19]: BSK_3C_Vis: BioMAP Diversity Plus: 3C Assay for Morphology Visualization (AID 2283025).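 Note: light microscopy image of cell morphology used as background control; fitted both ways so gain or loss versus DMSO counts.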 As to conditions: primary human endothelial cells (HUVEC). In a few lines: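 Light-microscopy morphology readout, 24 h exposure, human primary umbilical vein endothelium; analysed relative to DMSO with bidirectional fitting.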
A short description of test [20]: BSK_BE3C_SRB: Viability Assessment in the BioMAP Diversity Plus: BE3C Assay (AID 2283028). Conditions: primary human bronchial epithelial cells. In a few lines: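 Cells (human bronchial epithelial, primary) are treated with chemicals, and after 24 h the parallel cultures are fixed in 10% TCA. These are then stained with 0.1% SRB and read at 560 nm. Gain or loss of signal is fitted relative to DMSO.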

Records with an inconclusive call do not appear. More than one record can exist for a structure, and the calls need not agree. Activity calls are given as the source filed them. Rule for the calls, unless noted: active = hit-call score of the fitted dose curve at least 0.9, where 1 is the maximum; inactive = score below 0.9.

Retinoic acid receptor RXR-alpha (Homo sapiens), sequence (P19793 whole entry, looked up, the tested form may be a part): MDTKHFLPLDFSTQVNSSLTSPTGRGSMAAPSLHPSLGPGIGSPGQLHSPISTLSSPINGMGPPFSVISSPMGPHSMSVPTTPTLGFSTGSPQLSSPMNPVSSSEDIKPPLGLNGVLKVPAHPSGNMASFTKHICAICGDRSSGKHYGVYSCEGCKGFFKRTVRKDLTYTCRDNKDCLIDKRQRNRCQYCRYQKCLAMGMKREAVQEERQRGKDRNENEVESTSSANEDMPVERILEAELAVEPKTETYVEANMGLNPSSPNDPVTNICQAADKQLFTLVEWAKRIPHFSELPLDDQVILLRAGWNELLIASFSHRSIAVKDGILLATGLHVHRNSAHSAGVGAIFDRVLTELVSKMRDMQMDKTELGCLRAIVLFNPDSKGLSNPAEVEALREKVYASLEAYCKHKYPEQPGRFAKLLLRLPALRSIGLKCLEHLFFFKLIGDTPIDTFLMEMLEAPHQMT
human Vitamin D Receptor (VDR), VDR (gene 7421), sequence (P11473 whole entry, looked up, the tested form may be a part): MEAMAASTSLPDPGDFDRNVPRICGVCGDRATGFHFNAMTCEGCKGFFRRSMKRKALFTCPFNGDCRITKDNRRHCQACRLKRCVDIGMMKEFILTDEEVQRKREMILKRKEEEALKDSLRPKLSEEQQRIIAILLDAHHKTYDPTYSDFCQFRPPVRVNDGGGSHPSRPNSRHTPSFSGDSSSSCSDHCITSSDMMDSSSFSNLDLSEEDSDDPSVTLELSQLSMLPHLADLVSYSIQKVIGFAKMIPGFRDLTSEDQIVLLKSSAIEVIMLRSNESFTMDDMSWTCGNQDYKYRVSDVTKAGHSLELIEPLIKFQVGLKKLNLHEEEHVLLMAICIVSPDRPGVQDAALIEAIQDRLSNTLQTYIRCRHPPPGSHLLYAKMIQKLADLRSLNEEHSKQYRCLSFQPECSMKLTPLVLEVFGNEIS
human RAR-related Orphan Receptor gamma (RORg), RORC (gene 6097), sequence (P51449 whole entry, looked up, the tested form may be a part): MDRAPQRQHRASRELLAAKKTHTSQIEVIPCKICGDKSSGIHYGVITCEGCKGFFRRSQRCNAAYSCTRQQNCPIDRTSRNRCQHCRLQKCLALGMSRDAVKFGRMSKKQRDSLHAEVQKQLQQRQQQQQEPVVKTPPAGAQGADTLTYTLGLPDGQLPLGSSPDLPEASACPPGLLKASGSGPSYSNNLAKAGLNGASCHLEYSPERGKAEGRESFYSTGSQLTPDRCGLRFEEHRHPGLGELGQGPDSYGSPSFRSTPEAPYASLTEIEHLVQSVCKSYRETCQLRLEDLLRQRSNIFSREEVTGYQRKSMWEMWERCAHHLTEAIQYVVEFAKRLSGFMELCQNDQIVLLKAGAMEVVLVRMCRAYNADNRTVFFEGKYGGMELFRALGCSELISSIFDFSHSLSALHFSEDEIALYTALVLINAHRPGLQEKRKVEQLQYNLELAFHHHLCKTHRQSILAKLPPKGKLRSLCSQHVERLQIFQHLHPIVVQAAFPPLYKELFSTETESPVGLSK
human Retinoid X Receptor beta (RXRb), RXRB (gene 6257), sequence (P28702 whole entry, looked up, the tested form may be a part): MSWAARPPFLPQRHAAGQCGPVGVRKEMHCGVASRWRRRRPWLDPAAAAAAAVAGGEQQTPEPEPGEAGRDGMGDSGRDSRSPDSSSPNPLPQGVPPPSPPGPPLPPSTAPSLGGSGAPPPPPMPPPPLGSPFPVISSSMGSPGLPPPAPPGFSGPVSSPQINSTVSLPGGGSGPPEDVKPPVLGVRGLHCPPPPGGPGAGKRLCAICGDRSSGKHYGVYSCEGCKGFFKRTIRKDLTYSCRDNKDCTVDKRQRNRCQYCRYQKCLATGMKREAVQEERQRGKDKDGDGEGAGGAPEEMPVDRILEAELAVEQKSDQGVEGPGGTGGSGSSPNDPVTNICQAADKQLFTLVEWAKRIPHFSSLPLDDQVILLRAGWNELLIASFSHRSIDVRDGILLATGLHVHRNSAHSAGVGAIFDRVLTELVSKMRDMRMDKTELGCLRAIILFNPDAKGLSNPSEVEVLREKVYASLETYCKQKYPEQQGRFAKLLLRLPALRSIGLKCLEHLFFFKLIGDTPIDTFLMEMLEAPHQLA
human RAR-related Orphan Receptor beta (RORb), RORB (gene 6096), sequence (Q92753 whole entry, looked up, the tested form may be a part): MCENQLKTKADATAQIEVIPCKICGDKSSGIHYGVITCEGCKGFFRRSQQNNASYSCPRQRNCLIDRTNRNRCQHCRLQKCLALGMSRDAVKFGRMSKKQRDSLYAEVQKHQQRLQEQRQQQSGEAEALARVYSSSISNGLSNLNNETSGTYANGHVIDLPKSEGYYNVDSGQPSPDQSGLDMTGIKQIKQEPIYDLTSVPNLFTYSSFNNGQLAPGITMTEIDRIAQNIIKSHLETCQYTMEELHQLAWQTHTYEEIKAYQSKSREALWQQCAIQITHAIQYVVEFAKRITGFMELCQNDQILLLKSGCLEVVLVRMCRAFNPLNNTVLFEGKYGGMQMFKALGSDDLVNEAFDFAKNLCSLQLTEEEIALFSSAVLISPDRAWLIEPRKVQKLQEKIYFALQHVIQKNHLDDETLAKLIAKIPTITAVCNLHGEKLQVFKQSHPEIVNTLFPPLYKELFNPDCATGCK
human Thyroid Receptor alpha (THRa1), THRA (gene 7067), sequence (P10827 whole entry, looked up, the tested form may be a part): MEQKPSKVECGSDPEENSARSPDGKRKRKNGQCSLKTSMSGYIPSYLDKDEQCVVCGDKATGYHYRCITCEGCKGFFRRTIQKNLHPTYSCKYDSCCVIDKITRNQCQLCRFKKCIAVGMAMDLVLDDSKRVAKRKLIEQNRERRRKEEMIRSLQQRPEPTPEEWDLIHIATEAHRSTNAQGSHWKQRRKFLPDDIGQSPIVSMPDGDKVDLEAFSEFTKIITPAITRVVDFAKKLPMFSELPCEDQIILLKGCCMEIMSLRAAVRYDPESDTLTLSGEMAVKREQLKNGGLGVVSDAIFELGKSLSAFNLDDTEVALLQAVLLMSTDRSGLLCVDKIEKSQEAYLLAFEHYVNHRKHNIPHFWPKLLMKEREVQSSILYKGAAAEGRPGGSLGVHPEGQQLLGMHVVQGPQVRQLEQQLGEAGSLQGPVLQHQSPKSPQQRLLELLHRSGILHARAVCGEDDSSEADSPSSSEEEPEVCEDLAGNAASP
E-selectin (Homo sapiens), sequence (P16581 whole entry, looked up): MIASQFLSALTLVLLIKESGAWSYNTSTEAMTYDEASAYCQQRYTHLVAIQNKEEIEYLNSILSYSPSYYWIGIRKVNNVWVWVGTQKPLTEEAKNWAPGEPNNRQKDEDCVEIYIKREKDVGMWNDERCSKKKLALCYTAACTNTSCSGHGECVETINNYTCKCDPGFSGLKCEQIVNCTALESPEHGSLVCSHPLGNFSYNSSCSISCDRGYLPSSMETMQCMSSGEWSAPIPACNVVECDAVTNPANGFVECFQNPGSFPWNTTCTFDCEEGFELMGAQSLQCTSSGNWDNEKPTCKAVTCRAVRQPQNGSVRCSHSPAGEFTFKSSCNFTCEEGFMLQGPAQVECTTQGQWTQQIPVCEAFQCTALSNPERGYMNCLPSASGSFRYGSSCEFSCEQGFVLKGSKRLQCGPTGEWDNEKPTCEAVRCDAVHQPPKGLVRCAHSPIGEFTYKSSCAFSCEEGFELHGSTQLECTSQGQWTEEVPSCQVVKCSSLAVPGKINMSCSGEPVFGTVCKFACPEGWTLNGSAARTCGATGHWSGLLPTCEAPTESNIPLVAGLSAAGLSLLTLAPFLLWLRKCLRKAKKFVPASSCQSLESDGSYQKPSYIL

For the molecule `FC(F)(F)C(F)(F)C(F)(F)C(F)(F)C(F)(F)C(F)(F)C(F)(F)C(F)(F)F`, the molecule was called inactive in test [1], in [2], in test [3], in [4], in test [5] and in test [6]. Moreover, the result in [7], in test [8], in test [9], in [10], in [11] and in [12] was inactive. Besides, the outcome in test [13], in [14], in test [15], in [16] and in [17] was inactive.
Consider `CCC(=O)OCCc1ccccc1`, for which the outcome in test [1], in test [2] and in test [4] was inactive.
In general, AC50 refers to the concentration giving half of the maximal activity seen. `CCN(CC)c1ccc2c(C)cc(=O)oc2c1`: the molecule was called inactive in [18], in test [2], in test [4], in test [5], in test [6] and in test [7]. In addition, the result in test [8], in test [10], in [11], in test [13], in test [14] and in test [15] was inactive. Besides, the result in [16] and in test [17] was inactive. In addition, the values for the AC50 in test [3], in [9] and in test [19] were 26.5 µM (active), 31.3 µM (active) and 37.5 µM (active), respectively.
`Nc1ccc(S(=O)(=O)Nc2nccs2)cc1`: the molecule was called inactive in test [1] and in test [3].
`OCC(F)(F)C(F)(F)C(F)(F)F`: the call in [1], in test [2], in [3], in [4], in [5] and in test [6] was inactive. The outcome in [7], in test [8], in test [9], in test [10], in [11] and in [13] was inactive. For the same molecule, the outcome in test [14], in [15], in [16] and in test [17] was inactive.
For the molecule `CCCCCC=O`, the molecule was called inactive in test [1], in test [2], in test [3], in test [4] and in [12].
`O=C(O)C(F)(F)C(F)(F)C(F)F`: the result in test [18], in test [2], in test [3], in test [4], in [5] and in test [6] was inactive. Further, the result in [7], in test [8], in [9], in test [10], in test [11] and in [12] was inactive. Moreover, the outcome in test [13], in [14], in test [15], in test [16] and in test [17] was inactive.
In the case of `O=S(=O)(OCC(F)F)C(F)(F)F`, the molecule was called inactive in test [18], in [2], in test [5], in [6], in test [7] and in [8]. The result in [9], in [11], in test [12], in [13], in [14] and in test [15] was inactive. In addition, the outcome in test [16], in test [20] and in test [17] was inactive.
With `C(=C(c1ccccc1)c1ccccc1)c1ccccc1`, the molecule was called inactive in test [1], in test [2], in [4] and in test [12]. Further, in [3], the AC50 is 6.11 µM (active).
`NC(=O)C(F)(F)C(F)(F)C(F)(F)C(F)(F)F`: the molecule was called inactive in test [1], in [5], in test [6], in test [7], in test [8] and in test [9]. The result in test [10], in test [11], in test [12], in test [13], in test [14] and in test [15] was inactive. For the same molecule, the result in test [16] and in [17] was inactive. The AC50 in test [17] was 38.8 µM (active).

For the origin of these results see PubChem BioAssay (EPA / NIEHS).
